Experiment [1] concerns the target Aldehyde dehydrogenase, mitochondrial (Homo sapiens) (UniProt P05091). In words: qHTS for Inhibitors of the Aldehyde Dehydrogenase Family (ALDH2) Primary screen (AID 2061308). Further: nearly all actives have a fitted effect of over 55% in size. For orientation: Quantitative high-throughput screening tests each substance at several concentrations.
Experiment [2] concerns the target Retinaldehyde dehydrogenase 3 (Homo sapiens) (UniProt P47895). The experiment is described as follows: qHTS for Inhibitors of the Aldehyde Dehydrogenase Family (ALDH1A3) Primary screen (AID 2061315).

Records with an inconclusive call do not appear. A call without a number means that no potency is given here. Calls of active or inactive are those of the source. The call rests on the fitted dose curve; in most records, active means well fitted curve in the direction sought with a large enough effect; inconclusive means small, poorly fitted or top-dose-only effect, or another doubt; inactive means no such curve, though single readings can be large; an effect the other way counts as inactive or inconclusive.

On to `O=C1C(F)N([S+](=O)([O-])c2ccc3c(c2)OCCO3)CCN1[S+](=O)([O-])c1c(F)cccc1F` (stereo unspecified), for which the Potency result in experiment [1] and in experiment [2] was “inactive” throughout.
Consider `Cc1cccc(-n2cnc3cc(C(=O)N4CCC(C#N)CC4)ccc32)c1`, for which the Potency result in experiment [1] and in experiment [2] was “inactive” in each case.
`O=S(=O)(Nc1nc(CN2CCOCC2)nc2sc3c(c12)CCCC3)c1ccc2ccccc2c1`: the Potency entry in experiment [1] and in experiment [2] was “inactive” in each case.
With `CCCn1c(-c2ccc(F)cc2)nc2c(NCCN(C)C)nc(C)nc21`, the Potency entry in experiment [1] and in experiment [2] was “inactive” in each case.
Turning to `O=S1(=O)N=C(N2CCOCC2)c2ccccc21`, the Potency result in experiment [1] and in experiment [2] was “inactive” each time.
On to `COc1cc(OC)cc(C2=Nn3c(nnc3-c3cccc(OC)c3)SC2)c1`, for which the Potency entry in experiment [1] and in experiment [2] was “inactive” each time.
Turning to `O=C(OCC#CCSc1nnc(-c2ccc3ccccc3c2)o1)c1cc2ccccc2s1`, the Potency result in experiment [1] and in experiment [2] was “inactive” in each case.
As for `CC(C)[C@@H](C)/C=C/[C@@H](C)[C@H]1CC[C@H]2C3=CC=C4C[C@@H](O)CC[C@]4(C)C3=CC[C@]12C`, the Potency entry in experiment [1] and in experiment [2] was “inactive” throughout.
Regarding `COc1ccc(C2=Nn3c(nnc3-c3ccccc3O)SC2)c(OC)c1`, the Potency result in experiment [1] and in experiment [2] was “inactive” each time.
As to `CC(C)CC(=O)O[C@@H]1OC=C(CO[C@@H]2O[C@H](CO[C@@H]3O[C@H](CO)[C@@H](O)[C@H](O)[C@H]3O)[C@@H](O)[C@H](O)[C@H]2O)[C@H]2C[C@H](O)[C@@H](CO)[C@@H]12`, the Potency entry in experiment [1] and in experiment [2] was “inactive” in each case.
In the case of `CCN1CCCC1Cn1c(-c2ccccc2)nc2c(N3CCOCC3)nc(C)nc21` (stereo unspecified), the Potency result in experiment [1] and in experiment [2] was “inactive” throughout.
For the molecule `Cc1cc(C)nc(NC(=S)N2CCN(c3ccc(N4CCCC4)nn3)CC2)c1`, the Potency entry in experiment [1] and in experiment [2] was “inactive” in each case.
Consider `CC1(C)CC[C@]2(C(=O)OC3OC(CO)C(O)C(O)C3O)CC[C@]3(C)C(=CCC4[C@@]5(C)CC[C@H](OC6OC(C(=O)O)C(O)C(O)C6O)C(CO)(CO)C5CC[C@]43C)[C@@H]2C1` (stereo partly specified), for which the Potency entry in experiment [1] and in experiment [2] was “inactive” throughout.

The record behind these values is PubChem BioAssay (NCATS).
